Common to all, as to assay: NCI-60 one-dose screen, 48 h (100 = growth as untreated, 0 = no growth, -100 = all killed)
One assay concerns SK-MEL-2 melanoma. Particulars: 10 µM unless noted.
Another assay concerns EKVX NSCLC. Particulars: 10 µM unless noted.
The subject of another assay is SN12C renal. The note with it: 10 µM unless noted.
The test system of a further assay is UO-31 renal. The note with it: 10 µM unless noted.
In the next assay the test system is ACHN renal. The note with it: 10 µM unless noted.
Another assay deals with CAKI-1 renal. The note with it: 10 µM unless noted.
Another assay concerns A498 renal. The note with it: 10 µM unless noted.
Another assay has as its system CCRF-CEM leukemia. Particulars: 10 µM unless noted.
The next assay relates to MOLT-4 leukemia. Particulars: 10 µM unless noted.
The next assay deals with SR leukemia. Particulars: 10 µM unless noted.
The test system of the next assay is RPMI-8226 leukemia. Particulars: 10 µM unless noted.
The test system of the next assay is OVCAR-8 ovarian. Particulars: 10 µM unless noted.
Another assay has as its system OVCAR-5 ovarian. The note with it: 10 µM unless noted.
Another assay has as its system SK-OV-3 ovarian. Particulars: 10 µM unless noted.
A further assay has as its system IGROV1 ovarian. Particulars: 10 µM unless noted.
The test system of the next assay is OVCAR-3 ovarian. Particulars: 10 µM unless noted.
Another assay concerns HS 578T breast. The note with it: 10 µM.
The test system of a further assay is NCI/ADR-RES ovarian. The note with it: 10 µM unless noted.
A further assay has as its system OVCAR-4 ovarian. The note with it: 10 µM unless noted.
The subject of the next assay is TK-10 renal. The note with it: 10 µM unless noted.

The panel holds about 83,000 compounds, 20% with a hit somewhere; the sample as a whole holds those more often.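 Cell lines were cultured in 96-well plates, exposed to a single compound concentration, and assessed for percent growth 48 hours later.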 Values without a mark were called inactive. Active and inactive are the calls of the source. How the source made its calls: active means growth percent below 10; inactive means the rest.

For the compound `OC(c1cc2cc(Cl)ccc2c2cc(C(F)(F)F)ccc12)C1CCCCN1` (centres undefined), the growth is -92% (active) with SK-MEL-2 melanoma; -40.4% (active) with EKVX NSCLC; -62.8% (active) with SN12C renal; -88.2% (active) in the assay on UO-31 renal; -78.2% (active) in the assay on ACHN renal; -74.2% (active) with CAKI-1 renal. Also, the growth is 27.2% with A498 renal; -61.2% (active) in the assay on CCRF-CEM leukemia; -69.3% (active) with MOLT-4 leukemia; -75.3% (active) in the assay on SR leukemia; -48% (active) in the assay on RPMI-8226 leukemia; -74.6% (active) with OVCAR-8 ovarian. Moreover, the growth with OVCAR-5 ovarian was -77.8% (active); in the assay on SK-OV-3 ovarian it was -0.379% (active); in the assay on IGROV1 ovarian, -67.4% (active); with OVCAR-3 ovarian, -94.8% (active); with HS 578T breast it was -52.6% (active); in the assay on NCI/ADR-RES ovarian, -66.1% (active).

`COc1c(B(O)O)cccc1-c1nc2ccc3[nH]ncc3c2c2c1CCCC2`: the growth with SK-MEL-2 melanoma is 33.7%; in the assay with EKVX NSCLC, 23.6%; with SN12C renal, 23.7%; in the assay on UO-31 renal, 0.387% (active); with ACHN renal, 3.93% (active); in the assay on CAKI-1 renal, 5.83% (active). The growth with A498 renal was -16.4% (active); with CCRF-CEM leukemia it was 6.99% (active); with MOLT-4 leukemia it was 11.5%; in the assay on SR leukemia it was 13.9%; in the assay on RPMI-8226 leukemia it was 7.44% (active); in the assay on OVCAR-8 ovarian, 17%. In addition, the growth is 29.5% in the assay with OVCAR-5 ovarian; 74.2% in the assay with OVCAR-4 ovarian; 6.76% (active) in the assay on SK-OV-3 ovarian; 13.8% in the assay on IGROV1 ovarian; 19.3% in the assay on OVCAR-3 ovarian; 14.6% in the assay with HS 578T breast. For the same compound, the growth in the assay on NCI/ADR-RES ovarian was 50.7%.

Take `C#CCNC(=S)N/N=C(\C)c1ccccn1`: the growth is 74.3% with SK-MEL-2 melanoma; 22.1% in the assay with EKVX NSCLC; 13.4% in the assay with SN12C renal; -13.9% (active) in the assay on UO-31 renal; 15.7% in the assay on ACHN renal; -13.6% (active) with CAKI-1 renal. For the same compound, the growth is 13.4% in the assay on CCRF-CEM leukemia; 3.54% (active) in the assay on MOLT-4 leukemia; 3.06% (active) in the assay with SR leukemia; 12.9% in the assay on RPMI-8226 leukemia; 12.4% in the assay on OVCAR-8 ovarian; 35.1% in the assay on OVCAR-5 ovarian. Besides, the growth is 29.1% in the assay on OVCAR-4 ovarian; 30.8% in the assay with SK-OV-3 ovarian; 5.45% (active) in the assay with IGROV1 ovarian; 16.6% in the assay with OVCAR-3 ovarian; 70.2% in the assay on HS 578T breast; 8.45% (active) with NCI/ADR-RES ovarian.

For the compound `FC(F)(F)c1ccc(/C=N/Nc2nnc3n2N=C(c2ccc(Cl)cc2)CS3)cc1`, the growth in the assay on SK-MEL-2 melanoma is 84.2%; in the assay with EKVX NSCLC, 66.3%; in the assay on SN12C renal, 57.8%; in the assay with UO-31 renal, 39.7%; with TK-10 renal, 53.1%; with CAKI-1 renal, 63.5%. Further, the growth in the assay on CCRF-CEM leukemia was 99.4%; in the assay with MOLT-4 leukemia, 79.5%; in the assay on SR leukemia it was 79.7%; with RPMI-8226 leukemia it was 85.1%; in the assay on OVCAR-8 ovarian, 19.9%; in the assay on OVCAR-5 ovarian, 92.7%. Also, the growth is 17.4% in the assay with OVCAR-4 ovarian; 40.8% with SK-OV-3 ovarian; 49.2% in the assay with IGROV1 ovarian; 46.7% with OVCAR-3 ovarian; 8.3% (active) in the assay on HS 578T breast; 47.4% in the assay with NCI/ADR-RES ovarian.

In the case of `COc1ccc(NC(=O)c2ccc(C(F)(F)F)nc2Nc2ccc(Cl)cc2C)cc1Cl`, the growth with SK-MEL-2 melanoma is 31.9%; in the assay on EKVX NSCLC, 11.3%; in the assay with SN12C renal, 24%; with UO-31 renal, 9.94% (active); in the assay on TK-10 renal it was 60%; with CAKI-1 renal, 19.9%. For the same compound, the growth was 11.5% in the assay on A498 renal; 11% with CCRF-CEM leukemia; 8.09% (active) in the assay on MOLT-4 leukemia; 23.6% in the assay with SR leukemia; -17.9% (active) in the assay on RPMI-8226 leukemia; 15.6% in the assay on OVCAR-8 ovarian. For the same compound, the growth in the assay on OVCAR-5 ovarian is 10.1%; in the assay with OVCAR-4 ovarian, 24.6%; in the assay on SK-OV-3 ovarian it was 45.4%; in the assay with IGROV1 ovarian it was 27%; in the assay with OVCAR-3 ovarian, 15.5%; in the assay on HS 578T breast, 10.8%. The growth in the assay with NCI/ADR-RES ovarian was 13.3%.

`CCN(C)CCCOc1ccc(/C(=C(\C)Cc2cccc(OC)c2)c2ccc(OC(C)=O)cc2)cc1`: the growth in the assay on SK-MEL-2 melanoma is 103%; with EKVX NSCLC, 92.5%; in the assay with SN12C renal it was 95%; in the assay on UO-31 renal, 92%; in the assay with ACHN renal, 104%; in the assay with CAKI-1 renal it was 94.9%. The growth in the assay with A498 renal is 94.3%; in the assay on CCRF-CEM leukemia, 96.6%; with MOLT-4 leukemia, 103%; in the assay with SR leukemia it was -8.45% (active); in the assay on RPMI-8226 leukemia, 102%; with OVCAR-8 ovarian it was 105%. Moreover, the growth was 99.6% in the assay on OVCAR-5 ovarian; 103% with OVCAR-4 ovarian; 93.7% in the assay on SK-OV-3 ovarian; 102% in the assay on IGROV1 ovarian; 105% in the assay with OVCAR-3 ovarian; 94% in the assay with HS 578T breast. Also, the growth in the assay on NCI/ADR-RES ovarian was 101%.

On to `Clc1cn2cc(-c3ccc(Cl)c(Cl)c3Cl)nc2s1`, for which the growth is 101% with SK-MEL-2 melanoma; 110% in the assay on EKVX NSCLC; 101% in the assay with SN12C renal; 79.2% in the assay on UO-31 renal; 165% with TK-10 renal; 88.1% in the assay with CAKI-1 renal. Besides, the growth with A498 renal is 110%; with CCRF-CEM leukemia, 107%; in the assay on MOLT-4 leukemia, 85.5%; in the assay with SR leukemia, 75.5%; in the assay on RPMI-8226 leukemia it was 108%; with OVCAR-8 ovarian, 99.5%. Also, the growth is 87.8% with OVCAR-5 ovarian; 100% in the assay with OVCAR-4 ovarian; 103% with SK-OV-3 ovarian; 55.7% with IGROV1 ovarian; 101% in the assay on OVCAR-3 ovarian; 104% in the assay with HS 578T breast. In addition, the growth in the assay with NCI/ADR-RES ovarian is 110%.

As for `COc1ccc(-c2oc(=O)ccc2-c2cc(OC)c(OC)c(OC)c2)cc1F`, the growth was 92.8% with SK-MEL-2 melanoma; 99.6% in the assay with EKVX NSCLC; 87.9% in the assay with SN12C renal; 47.3% in the assay on UO-31 renal; 87.1% with ACHN renal; 52.9% in the assay on CAKI-1 renal. Besides, the growth was 83.4% in the assay on A498 renal; 57.6% with CCRF-CEM leukemia; 83.6% in the assay with MOLT-4 leukemia; 7.57% (active) with SR leukemia; 80.8% with RPMI-8226 leukemia; 79.9% in the assay with OVCAR-8 ovarian. In addition, the growth with OVCAR-5 ovarian was 69.2%; in the assay with OVCAR-4 ovarian it was 105%; in the assay with SK-OV-3 ovarian, 106%; in the assay on IGROV1 ovarian, 80.4%; in the assay on OVCAR-3 ovarian, 107%; in the assay with HS 578T breast it was 86.4%. Besides, in the assay with NCI/ADR-RES ovarian, the growth was 57.9%.

These data come from PubChem BioAssay (NCI).
